# Results from PubChem BioAssay (NCI).
# About 83,000 compounds went through this panel and 20% of them were active in at least one assay; those are over-represented in the sample as a whole.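 48-hour exposure, single concentration, 96-well plates; percent growth endpoint where 0 means no net growth. Active: below 10.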 Calls of active or inactive are those of the source.
# System: MDA-MB-468 breast
# Assay: NCI-60 one-dose screen, 48 h (100 = growth as untreated, 0 = no growth, -100 = all killed)
# Conditions: 10 µM unless noted
row,Structure (SMILES),growth
1,CCC1CCc2nc3sc(C(=O)Nc4ccccc4F)c(N)c3cc2C1 (stereo not given),25% (inactive)
2,Cc1nc2ccccc2n1C(=O)C[C@@H]1NC(=S)NC1=O,95.7% (inactive)
3,CCCCCc1ccc(S(=O)(=O)Nc2cccc(-c3csc(NC(=O)CCCCCN4CCN(C)CC4)n3)c2)cc1,79% (inactive)
4,CCCCCCCCCCCC1=NC(C)(C)CN1CC(C)O (stereo not given),10% (inactive)
5,COc1cc(/C=C/C(=O)N2CCN(C(=O)c3cc(OC)c(OC)c(OC)c3)CC2)ccc1OCCCOc1cc2c(cc1OC)C(=O)N1CCC[C@H]1C=N2,-34.6% (active)
6,COc1ccccc1-[n+]1cc(-c2ccc(-c3ccccc3)cc2)n2c1CCCCC2,-23.5% (active)
7,O=C1c2c(c3c4ccc(Br)cc4oc3c3[nH]c4ccccc4c23)C(=O)N1O,45.3% (inactive)
8,CCN1C(=O)N(CC)C2C1NN=C1SCC(=O)N12 (stereo not given),18.2% (inactive)
9,Cc1cc(C)cc(NC2=C(Cl)C(=O)c3nc(C)ccc3C2=O)c1,-75.8% (active)
10,O=C(NCCc1ccccc1)/C(=C\c1ccc(Cl)cc1Cl)NC(=O)c1ccccc1,95.1% (inactive)
11,C=CCn1c(C)nc2cc(Nc3nc(Nc4ccc5nc(C)n(CC=C)c5c4)c4ccccc4n3)ccc21,-85% (active)
12,CCCCn1c(=O)c(/C=C/C(=O)/C=C/c2ccc(O)c(OC)c2)cc2ccc(Cl)cc21,15% (inactive)
13,CCN1CCN(c2nc(NNC(=O)Cc3ccccc3)nc(N3CCN(C(c4ccccc4)c4ccccc4)CC3)n2)CC1,12.2% (inactive)
14,O=C(NCCO)C(F)(F)F,116% (inactive)
15,CC[C@]1(O)C[C@H]2CN(CCc3c([nH]c4ccccc34)C(C(=O)OC)(c3cc4c(cc3OC)N(C)[C@H]3[C@@](O)(C(=O)OC)[C@H](OC(C)=O)[C@]5(CC)[C@@H]6C[C@@H]6CN6CC[C@]43[C@@H]65)C2)C1 (stereo not given in full),28.1% (inactive)
16,O=C1Nc2ccc(Cl)cc2/C1=C/c1ccc(OCc2ccc(F)cc2)cc1,97.3% (inactive)
17,COc1cc2oc(-c3cccc(NC(=O)c4ccc5c(c4)OCO5)c3)cc(=O)c2c(OC)c1OC,75.5% (inactive)
18,c1ccc2c(-c3nc4ccccc4[nH]3)cccc2c1,-15.3% (active)
19,COc1cc2c3c(n(CCCNC4CCC4)c(=O)c2cc1OC)-c1cc2c(cc1C3=O)OCO2,30.6% (inactive)
20,CCOC(=O)CNC(=O)C1(NC(=O)CNC(=O)OCc2ccccc2)CCCC1,131% (inactive)

row,Structure (SMILES),growth
1,CCOc1ccc(Nc2nc(-c3ccc4c(c3)NC(=O)CO4)cs2)cc1,17.8% (inactive)
2,Cc1cc(C)c(-c2c(N)cc(Br)cc2Br)c(N)c1,-17.1% (active)
3,NC(=S)N/N=C/c1ccc(N)cc1,106% (inactive)
4,C[C@]12CC[C@H]3[C@@H](CC=C4C[C@@H](O)CC[C@@]43C)[C@@H]1CC[C@@H]2C(=O)C/C=N/O,90.2% (inactive)
5,Cc1ccc(-n2nc3n(/c2=N\C(=O)NS(=O)(=O)c2ccc(C)cc2)CCN3C2=NCCN2)cc1,114% (inactive)
6,O=Cc1nc2ccccc2[nH]1,108% (inactive)
7,COc1cc(/C=C2\C(=O)N(CCOc3cc(O)c4c(=O)cc(-c5ccccc5)oc4c3)c3ccccc32)cc(OC)c1O,89.6% (inactive)
8,COc1ccc(/C(Cl)=N/N=C(\Cl)c2cc(OC)c(OC)c(OC)c2)cc1OC(C)=O,95.5% (inactive)
9,CN(C)c1ccc2oc(=O)c3ccccc3c2c1,78.3% (inactive)
10,CN(C)CCNc1cccc2sc3ccc(O)cc3c(=O)c12,28.1% (inactive)
11,CC(C)Sc1nc(NNC(N)=S)c(C#N)c(-c2ccc(F)cc2)n1,98.4% (inactive)
12,CSc1nc(Nc2cccc(NC(=O)/C(C#N)=C/c3c(Cl)cccc3Cl)c2)c(C#N)c(-c2cccc([N+](=O)[O-])c2)n1,36.9% (inactive)
13,Cc1cc(Cl)ccc1NC(=O)c1cc2ccccc2cc1O,-9.61% (active)
14,O=C(CN1CCN(c2cc(=O)n(-c3ccccc3)c3ccccc23)CC1)Nc1ccc(F)cc1,9.45% (active)
15,Fc1ccc(NC(c2ccc(F)cc2)C2CCN(CCCCc3ccccc3)CC2)cc1 (stereo not given),7.21% (active)
16,COc1cccc(C2CC(=O)Nc3c2c(C)nn3-c2nc3ccccc3[nH]2)c1OC (stereo not given),71.5% (inactive)
17,Nc1n[nH]c2cccc(C#Cc3cccc(C(=O)Nc4cc(C(F)(F)F)cc(C(F)(F)F)c4)c3)c12,87.5% (inactive)
18,N#Cc1c2c([nH]c(=O)c1C(N)=O)CCCCC2,109% (inactive)
19,Cc1cc2nc(C)c(C)nc2cc1C,112% (inactive)
20,CCc1nc2c(=O)[nH]cnc2o1,90.8% (inactive)
